Glioma ERSR ind: induces the endoplasmic reticulum stress response in human glioma cells; AID 602332; U87-MG GRP78 promoter luciferase reporter, 16 h; 0.02% of 420,000 active; Potency, µM, for the others: top-dose activation, most hits filed as activators; active means well fitted activation curve with a large enough effect; inconclusive means small, poorly fitted or top-dose-only effect; inactive means no such curve, though single readings can be large or run the other way; further: potency means the concentration at half of the fitted maximal effect; series mostly up to about 76 µM; % of control where 0% means no effect; nearly all actives have a fitted effect of over 35% in size
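Stably transfected U87-MG human glioma cells carrying a GRP78-based luminescent sensor were seeded at 1000 cells/well, pin-dosed with compounds and incubated 16 h. Luciferase reagent was then added, and end-point luminescence was read after 10 min at room temperature.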
D1 antagonist: blocks dopamine activation of the human D1 receptor. P21728. HEK293 TREx D1 cells, calcium flux, dopamine EC80; active compounds read low. activity change, negative = inhibition, % at 10 µM. 3.2% of 360,000 active. AID 504652; in the data active means activity change below about -30%; further: on the % scale 0 is the no-effect control and ±100 the full control effect
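Using tetracycline-induced force-coupled D1 Hek293 cells and a calcium dye, signals were followed for 180 s after compound, then for 180 s after EC80 dopamine, to detect inhibitors.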
TRHR agonist: agonists of human TRH receptor; P34981; TRHR cells, calcium flux fluo-8, FDSS agonist mode; activation, % at 2 µM; 0.18% of 360,000 active; AID 493084; further: 0% is about no effect
Target sequence (P34981 whole entry, looked up): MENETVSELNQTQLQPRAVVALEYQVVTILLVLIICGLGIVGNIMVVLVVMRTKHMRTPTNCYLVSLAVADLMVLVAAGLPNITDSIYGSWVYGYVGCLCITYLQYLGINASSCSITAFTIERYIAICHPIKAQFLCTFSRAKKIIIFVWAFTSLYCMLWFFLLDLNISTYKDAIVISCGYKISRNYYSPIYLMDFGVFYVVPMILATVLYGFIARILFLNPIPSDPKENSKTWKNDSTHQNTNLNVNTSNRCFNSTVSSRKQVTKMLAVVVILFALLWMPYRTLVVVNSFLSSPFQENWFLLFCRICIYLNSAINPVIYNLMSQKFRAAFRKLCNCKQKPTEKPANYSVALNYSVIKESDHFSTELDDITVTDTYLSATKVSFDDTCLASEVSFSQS
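TRHR-expressing cells, plated overnight in medium with 10% serum, were loaded with fluo-8 calcium dye at room temperature. After a 10 s baseline, library compound was pin-added and calcium release was recorded kinetically (ex 480/em 530) as agonist response.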
D1 potentiator: human D1 dopamine receptor positive modulation. potentiation, % at 10 µM. 0.036% of 360,000 active. P21728. HEK293 TREx D1 cells, calcium flux, dopamine EC20 potentiation; in the data active means potentiation above about 30%; further: 0% is about no effect
D1 ag: agonists of human D1 dopamine receptor. P21728. HEK293 T-REx D1 cells, calcium flux, agonist mode. activation, % at 2 µM. 1% of 360,000 active. AID 504660; further: 0% is about no effect
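Tetracycline-induced HEK293 TREx D1 cells, force-coupled to calcium signalling, were dye-loaded with a no-wash calcium kit. Compound was pin-added after a 10 s baseline. Fluorescence was read kinetically at 1 cycle/s for 180 s, with calcium rises flagged as agonism.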
TRHR enhancer: TRH receptor (human) allosteric enhancement. P34981. TRHR cells, fluo-8 calcium fluorescence, EC20 TRH enhancement. enhancement, % at 2 µM. 0.66% of 360,000 active. AID 493056; in the data active means enhancement above about 30%; further: 0% is about no effect
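Enhancer read-out: after compound pinning and an initial kinetic agonist-mode read, an EC20 of TRH (10 nM final) was injected and fluo-8 calcium signal (Ex 480/Em 530) followed at 1 s/cycle for 100 cycles in TRHR-expressing cells.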
Starred values were filed as active, the others as inactive; ? = inconclusive; . = not tested or not shown; ! = repeats disagree. The list is not random: actives were taken first. Their share in the collection is about 4%. Unless noted, no stated cut-off is given here; in the data, active means activation above about 30%; inactive means the rest.

SMILES	Glioma ERSR ind	D1 antagonist	TRHR agonist	D1 potentiator	D1 ag	TRHR enhancer
Cc1c(NS(=O)(=O)N2CCCC2)c(=O)n(-c2ccccc2)n1C	-4%	-52*	0	-6	1	-2
Cc1ccc(NC(=O)CSc2nc(=O)n3cc(C)ccc3n2)c(C)c1	-3%	-35*	0	-6	3	-5
N=c1c2c(-c3ccccc3)c(-c3ccccc3)n(Cc3ccco3)c2ncn1CCCn1ccnc1	-7%	16	1	-2	14	5
CN(N)c1nc(C(F)(F)F)nc2ccccc12	-4%	-3	0	3	-1	0
Cc1cc(C)c2cc3c(N)c(C(=O)N4CCc5ccccc5C4)sc3nc2c1	-5%	9	0	-5	2	11
O=C(COC(=O)CSc1ccc([N+](=O)[O-])cc1)NCCc1ccccc1	-4%	-34*	-1	-14	9	0
Cc1ccc(C(=O)NNC(=O)c2ccccc2O)cc1S(=O)(=O)N1CCCCC1	-3%	-26	0	-4	6	3
NCCCNCCCCNC(=O)C(O)NC(=O)CCCCCCN=C(N)N (stereo unspecified)	-5%	.	.	.	.	.
COc1ccc(N2CC(C(=O)N[C@@H](C)C(=O)NCCc3ccccc3)CC2=O)cc1 (stereo partly specified)	3%	-3	0	-4	0	-3
COc1cccc(C2(CC(=O)N3CCN(c4ccccn4)CC3)CC(=O)N(C3CCCC3)C2=O)c1 (stereo unspecified)	-2%	.	.	.	.	.
COc1ccccc1N=Nc1c(O)[nH]c2ccc(Br)cc12	-1%	-60*	4	-5	4	2
Cc1cc(NC(=O)CCN2CCC(C(N)=O)CC2)ccc1Br	-1%	-4	-1	-2	4	7
CCN(CC)CC1C(=O)N(c2ccc(OC)cc2)C1c1ccccc1 (stereo unspecified)	-6%	-39*	3	-5	8	-5
O=C(Nc1ccc(F)c(Cl)c1)Nc1ccc(Cl)cn1	-2%	5	1	-1	0	5
N[C@@H](Cc1ccc(O)cc1)c1nnc([C@H](CCC(=O)O)NC(=O)C2CCNCC2)o1	-3%	-41*	0	-2	-1	-11
Cc1ccc(-c2[nH]ncc2C(=O)c2cccc(F)c2)c(O)c1	2%	-12	0	-5	7	-5
O=S(=O)(Nc1nc2ccccc2nc1Nc1ccc(N2CCOCC2)cc1)c1cc(Cl)ccc1Cl	-3%	-50*	0	-8	15	-4
CC1(C)O[C@@H]2[C@H](O1)[C@@H](CO)O[C@H]2n1cnc2c(N)ncnc21	-1%	-1	0	-1	0	-3
O=C(NC(=S)NCCC1=CCCCC1)c1ccc(Br)o1	2%	-32*	0	-5	4	-8
CCOC(=O)C1C(=O)NC(c2ccccc2)=NC1c1ccc(Cl)cc1 (stereo unspecified)	-2%	-11	0	0	1	-3
CCc1nc(SCC(=O)N2CCCCCC2)c2c(=O)n(C)c(=O)n(C)c2n1	-3%	-34*	0	0	3	0
Cc1ccc(-c2c(C(=O)N/N=C/c3ccco3)nnn2-c2nonc2N)cc1	-8%	31	0	7	94*	9
O=C1CCC/C(=N/NC(=O)c2sc3ccccc3c2Cl)C1	0%	-5	39*	-10	81*	4
NC(C(=O)O)(c1ccc(P(=O)(O)O)cc1)C1CC1 (stereo unspecified)	-4%	.	.	.	.	.
COc1cc(NC(=O)COC(=O)C2CC2)c(C)cc1[N+](=O)[O-]	-5%	7	0	-5	4	-5
SMILES	Glioma ERSR ind	D1 antagonist	TRHR agonist	D1 potentiator	D1 ag	TRHR enhancer
Cc1ccc(N(Cc2cccs2)C(=O)c2ccccc2)cc1	-1%	-34*	0	-1	1	2
COc1cc(Cl)c(C)cc1NC(=O)COc1ccccc1[N+](=O)[O-]	2%	0	0	-4	-1	32*
CC1(C)CC(=O)c2cc(OCC(=O)NCCCN3CCN(c4ccccc4F)CC3)ccc2O1	4%	-81*	-1	-13	-2	4
CC1=C(C(=O)OCc2ccccc2)C(c2cccc(Cl)c2Cl)NC(=O)N1CCCCCC(=O)O (stereo unspecified)	3%	-33*	0	0	2	3
Cc1cccc(N2CCN(C(=S)Nc3ccc4nc(N5CCN(C)CC5)cc(C)c4c3)CC2C)c1 (stereo unspecified)	-14%	-73*	1	-6	3	-1
Cc1cccc(N2CCN(C(=O)c3ccccn3)CC2C)c1 (stereo unspecified)	-1%	-4	-2	-3	1	1
Fc1ccc(Nc2ncnc3onc(-c4cccc(Cl)c4)c23)c(F)c1	-3%	-45*	0	-4	-2	-9
COc1ccc(CCNc2nnc(Sc3nnnn3-c3ccccc3)s2)cc1OC	-6%	-53*	-1	-6	3	18
NC(=O)c1oc2ccccc2c1NC(=O)c1nc2ccccc2s1	1%	9	1	4	3	5
Cc1cn2c(=O)cc(COc3ccc(NC(=O)c4cccc(F)c4)cc3)nc2s1	-1%	-41*	-2	-6	1	10
O=C(NCC1CCN(S(=O)(=O)c2ccccc2)CC1)Nc1ccc(F)cc1	0%	2	1	-2	4	-8
COc1cccc(NC(=O)CCS(=O)(=O)c2ccc3c(c2)oc(=O)n3C)c1	-6%	-30*!	0	2	3	7
O=C(Cc1ccc(Cl)cc1)NC(=S)Nc1ccccc1N1CCOCC1	-3%	-34*	3	12	34*	4
CCN1CCN(CCCNC(=O)c2ccc(/C=C3/Oc4ccccc4N(Cc4cccc(C)c4)C3=O)cc2)CC1	-1%	-37*	-1	-2	39*	-12
Cc1ccc(NC(=O)C2CCCN(S(=O)(=O)c3ccc4c(c3)oc(=O)n4C)C2)cc1Cl (stereo unspecified)	-3%	-31*	0	-2	2	4
COc1ccc(C2(C)NC(=O)N(CC3CCCCC3)C2=O)cc1 (stereo unspecified)	-3%	-52*	0	-5	12	-5
COc1cc(CNCc2ccc(Br)cc2)cc(OC)c1	-5%	-4	0	-8	82*	14
CC(=O)OC1CCC2(C)C3CCC4(C)C(CC5CCCCC54C(C)=O)C3CC(=O)[C@@]2(O)C1 (stereo partly specified)	-3%	.	.	.	.	.
CC(=O)c1ccc(O)c(CSc2nncn2C)c1	-4%	-32*	1	-11	7	-7
CC(C)C[C@H](NC(=O)[C@H](Cc1ccccc1)NC(=O)CNC(=O)CNC(=O)[C@@H](N)Cc1ccc(O)cc1)C(=O)N[C@@H](CCCN=C(N)N)C(=O)N[C@@H](CCCN=C(N)N)C(=O)N[C@@H](CCC(N)=O)C(=O)N[C@@H](Cc1ccccc1)C(=O)N[C@@H](CCCCN)C(=O)N[C@H](C(=O)N[C@H](C(=O)N[C@H](C(=O)O)[C@@H](C)O)C(C)C)C(C)C	1%	.	.	.	.	.
Cc1cccc(N(CC(=O)NCc2ccc3c(c2)OCO3)C(=O)CCC(=O)Nc2ccccn2)c1	-4%	8	-1	-2	1	19
COC(=O)c1ccc2c(=O)n(Cc3ccc(C(=O)NCCCN4CCC(C)CC4)cc3)c(=S)[nH]c2c1	-3%	-42*	0	-11	0	3
O=C(NNS(=O)(=O)c1ccccc1)Nc1ccc(F)cc1	1%	-36*	0	-7	1	-9

From PubChem BioAssay
